Here are results for 40 molecules from PubChem BioAssay (NCI).

The panel holds about 79,000 compounds, 15% with a hit somewhere; the sample as a whole holds those more often. Unmarked numbers belong to inactive results. Rule as the data show it: active = growth inhibition above about 70%; inactive = the rest.

The first assay in a line: NCI Yeast Anticancer Drug Screen. Data for the sgs1 mgt1 strain (AID 161).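 Also: 0% = growth of cultures given vehicle only.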 Conditions: S. cerevisiae sgs1 mgt1 strain, at 50.0 µM, active compounds read high. A digest of the protocol: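 Read-out: growth inhibition vs vehicle controls. Cells: mutant yeast strain deficient in DNA damage repair.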
Consider `C=CC(=NC(C)C)N(C)c1ccccc1`, for which the growth inhibition was 1.7%.
Regarding `S=C(SSSC(=S)N(C1CCCCC1)C1CCCCC1)N(C1CCCCC1)C1CCCCC1`, the growth inhibition was 10.1%.
As to `C=C1C2CC[C@@]3(CC[C@@H]4[C@@]5(C)CCC[C@@]4(CN4CCO[C@H]45)[C@@H]3C2)[C@@H]1O`, the growth inhibition is 11.1%.

The next assay in a line: NCI Yeast Anticancer Drug Screen. Data for the cln2 rad14 strain (AID 165).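 Also: 0% = growth equal to vehicle treated cultures.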 The conditions noted are these: S. cerevisiae cln2 rad14 strain, at 50.0 µM, active compounds read high. Put shortly: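 Compounds are applied to the cln2 rad14 yeast strain, and growth is then compared with that of vehicle-treated cultures to give inhibition.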
Turning to `Cc1ccc(C(CCCl)OC(C)C)cc1` (stereo not drawn), the growth inhibition was 25.2%.
As for `NC(=O)/C(=C\c1ccc(OCc2ccccc2)c(OCc2ccccc2)c1)NC(=O)c1ccccc1`, the growth inhibition is 32.6%.
As for `CC(=O)Oc1ncnc2c1cnn2C`, the growth inhibition is -38.6%.
Turning to `Nc1ccn(CCOC(=O)c2ccccc2)c(=O)n1`, the growth inhibition was -6.05%.
In the case of `Cc1cccc(C)c1NC(=O)Nc1cccc(O)c1`, the growth inhibition was -4.4%.
As for `Nc1ccc(Cc2ccc(N)c(Br)c2)cc1Br`, the growth inhibition is -19.3%.
`CC(C)(C)c1nc2c(o1)C(=Nc1ccc(F)cc1)c1ccccc1C2=O`: the growth inhibition is 38.1%.
Turning to `O=C(CCC(=O)Nc1cccc([N+](=O)[O-])c1)CC(=O)c1ccc(Cl)cc1`, the growth inhibition is -25%.
Still for that read-out and setting: in the case of `O=C(Nc1ccccc1)Oc1ccc(C2CCCCC2)cc1` it was 0.95%; in that of `c1ccc([P+](CCNCCNCC[P+](c2ccccc2)(c2ccccc2)c2ccccc2)(c2ccccc2)c2ccccc2)cc1`, 5.65%.
Still for that read-out and setting: the result for `CC(=O)Nc1cc2c(cc1C=O)OCO2` reads -32.3%.
In the case of `COc1ccccc1NC(=O)CC(=O)NN`, the growth inhibition is -25.1%.
Consider `c1ccc2c(c1)Nc1nc3ccccc3nc1N2`, for which the growth inhibition was 15.8%.
Turning to `Cc1ccnc2[nH]c(-c3cccc(Cl)c3)cc(=O)c12`, the growth inhibition was -33%.
For the molecule `COc1ccccc1CO`, the growth inhibition is 13.7%.
For `Clc1nc(-c2ccccc2)nc2ccccc12`, the growth inhibition was -29.6%.
As to `CCOC(=S)SCCSC`, the growth inhibition is 4.35%.
Consider `COc1cc(C(CC#N)CC#N)cc(OC)c1OC`, for which the growth inhibition was 6.45%.
Take `CN(C)C=Nc1ccn(C2CC(F)C(CO)O2)c(=O)n1` (stereo not drawn): the growth inhibition is -7.85%.
For `CCCc1cc(=O)oc2c3c(c4c(c12)OC(C)(C)C=C4)OC(C)[C@H](C)[C@@H]3O` (stereo partly drawn), the growth inhibition was 8.85%.
Take `CCOC(=O)C(C)CC(C)C(=O)OCC` (stereo not drawn): the growth inhibition is -2.85%.
Consider `O=C1CCSc2nc(-c3ccc4c(c3)OCO4)nn21`, for which the growth inhibition is 15.2%.
Regarding `C#CCn1cc(F)c(=O)n(CC#C)c1=O`, the growth inhibition is -33.9%.
Same read-out and setting: the result for `O=C1CCCS(=O)(=O)CCC1` reads -3.5%; that for `Clc1ccc(Cc2ccc(Br)cc2)cc1`, 2.45%.
With `Fc1cc(Cl)c(F)cc1Cl`, the growth inhibition was -27.3%.
On to `O=C(NCCCl)Oc1cccn(C(=O)NCCCl)c1=O`, for which the growth inhibition is 9.1%.
For the molecule `CCOC(=O)c1cnc2cc3c(cc2c1Nc1ccc2c(c1)OCO2)OCO3`, the growth inhibition was 3.6%.
Consider `CCn1c2ccccc2c2c(-c3ccccc3)cc3c(c21)C(=O)N(c1ccccc1)C3=O`, for which the growth inhibition is -54%.
Same read-out and setting: the result for `Fc1ccc2nncc(SCc3ccc(Cl)c(Cl)c3)c2c1` reads -11.2%; that for `CN1C(=O)C(/C=N/NC(=O)c2cccnc2)C(N)N(C)C1=O` (stereo not drawn), -1.45%; that for `Cn1c(-c2ccccc2)c/c(=N\NS(C)(=O)=O)c2cc(S(=O)(=O)O)ccc21`, -3%.
`Cc1ccccc1NC(=O)c1ccc(C(=O)Nc2ccccc2C)cc1`: the growth inhibition was 7.8%.
With `Nc1cc(C(=O)O)c(O)c(Cl)c1O`, the growth inhibition was 21.6%.
On to `Cc1ccc(N(C(=O)CC(=O)N/N=C/c2ccccc2O)C(=O)c2ccccc2)cc1`, for which the growth inhibition is 8.2%.
On to `O=NN(Cc1ccc(Cl)cc1)NC1=NCCN1`, for which the growth inhibition was -3.65%.
As for `CC(=O)c1cc(-c2ccccn2)c(=O)n2ccccc12`, the growth inhibition was -0.3%.
Turning to `C=CC(=NC(C)C)N(C)c1ccccc1`, the growth inhibition is -7.9%.
Same read-out and setting: in the case of `S=C(SSSC(=S)N(C1CCCCC1)C1CCCCC1)N(C1CCCCC1)C1CCCCC1` it was 1.45%; in that of `C=C1C2CC[C@@]3(CC[C@@H]4[C@@]5(C)CCC[C@@]4(CN4CCO[C@H]45)[C@@H]3C2)[C@@H]1O`, 25.9%.

A short description of another assay: NCI Yeast Anticancer Drug Screen. Data for the bub3 strain (AID 167). The conditions noted are these: S. cerevisiae bub3 mutant strain, at 50.0 µM, active compounds read high. Put shortly: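 Inhibition values come from growth of compound-treated mutant yeast normalised to vehicle-treated controls.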
As for `Cc1ccc(C(CCCl)OC(C)C)cc1` (stereo not drawn), the growth inhibition was 22.6%.
Same read-out and setting: the result for `NC(=O)/C(=C\c1ccc(OCc2ccccc2)c(OCc2ccccc2)c1)NC(=O)c1ccccc1` reads -3.65%; that for `CC(=O)Oc1ncnc2c1cnn2C`, 2.15%; that for `Nc1ccn(CCOC(=O)c2ccccc2)c(=O)n1`, 31.2%.
Regarding `Cc1cccc(C)c1NC(=O)Nc1cccc(O)c1`, the growth inhibition is 37.6%.
Consider `Nc1ccc(Cc2ccc(N)c(Br)c2)cc1Br`, for which the growth inhibition was -14.8%.
In the case of `CC(C)(C)c1nc2c(o1)C(=Nc1ccc(F)cc1)c1ccccc1C2=O`, the growth inhibition was 0.65%.
Take `O=C(CCC(=O)Nc1cccc([N+](=O)[O-])c1)CC(=O)c1ccc(Cl)cc1`: the growth inhibition was -12.1%.
Consider `O=C(Nc1ccccc1)Oc1ccc(C2CCCCC2)cc1`, for which the growth inhibition is 23.3%.
Regarding `c1ccc([P+](CCNCCNCC[P+](c2ccccc2)(c2ccccc2)c2ccccc2)(c2ccccc2)c2ccccc2)cc1`, the growth inhibition is -5.2%.
Consider `CC(=O)Nc1cc2c(cc1C=O)OCO2`, for which the growth inhibition is -2.5%.
Same read-out and setting: the result for `COc1ccccc1NC(=O)CC(=O)NN` reads -1.8%; that for `c1ccc2c(c1)Nc1nc3ccccc3nc1N2`, -8%.
Turning to `Cc1ccnc2[nH]c(-c3cccc(Cl)c3)cc(=O)c12`, the growth inhibition was -24.8%.
For `COc1ccccc1CO`, the growth inhibition was 13.8%.
Turning to `Clc1nc(-c2ccccc2)nc2ccccc12`, the growth inhibition is -19.8%.
As to `CCOC(=S)SCCSC`, the growth inhibition was -3.6%.
Still for that read-out and setting: in the case of `COc1cc(C(CC#N)CC#N)cc(OC)c1OC` it was 8.95%; in that of `CN(C)C=Nc1ccn(C2CC(F)C(CO)O2)c(=O)n1` (stereo not drawn), 8.8%.
Consider `CCCc1cc(=O)oc2c3c(c4c(c12)OC(C)(C)C=C4)OC(C)[C@H](C)[C@@H]3O` (stereo partly drawn), for which the growth inhibition was 19.8%.
As to `CCOC(=O)C(C)CC(C)C(=O)OCC` (stereo not drawn), the growth inhibition is 9.9%.
For the molecule `O=C1CCSc2nc(-c3ccc4c(c3)OCO4)nn21`, the growth inhibition is 4.6%.
As for `C#CCn1cc(F)c(=O)n(CC#C)c1=O`, the growth inhibition was -0.05%.
As for `O=C1CCCS(=O)(=O)CCC1`, the growth inhibition is 0.9%.
Consider `Clc1ccc(Cc2ccc(Br)cc2)cc1`, for which the growth inhibition was 49%.
For `Fc1cc(Cl)c(F)cc1Cl`, the growth inhibition was -12.4%.
As to `O=C(NCCCl)Oc1cccn(C(=O)NCCCl)c1=O`, the growth inhibition was 0.65%.
With `CCOC(=O)c1cnc2cc3c(cc2c1Nc1ccc2c(c1)OCO2)OCO3`, the growth inhibition is 0%.
For `CCn1c2ccccc2c2c(-c3ccccc3)cc3c(c21)C(=O)N(c1ccccc1)C3=O`, the growth inhibition was -7.9%.
Take `Fc1ccc2nncc(SCc3ccc(Cl)c(Cl)c3)c2c1`: the growth inhibition is 18.4%.
Same read-out and setting: in the case of `CN1C(=O)C(/C=N/NC(=O)c2cccnc2)C(N)N(C)C1=O` (stereo not drawn) it was -41.9%; in that of `Cn1c(-c2ccccc2)c/c(=N\NS(C)(=O)=O)c2cc(S(=O)(=O)O)ccc21`, 11.2%; in that of `Cc1ccccc1NC(=O)c1ccc(C(=O)Nc2ccccc2C)cc1`, 1.05%.
Turning to `Nc1cc(C(=O)O)c(O)c(Cl)c1O`, the growth inhibition was 4.5%.
As for `Cc1ccc(N(C(=O)CC(=O)N/N=C/c2ccccc2O)C(=O)c2ccccc2)cc1`, the growth inhibition is -27.1%.
On to `O=NN(Cc1ccc(Cl)cc1)NC1=NCCN1`, for which the growth inhibition is 15.2%.
The same measure, in the same setting: in the case of `CC(=O)c1cc(-c2ccccn2)c(=O)n2ccccc12` it was 5.25%; in that of `C=CC(=NC(C)C)N(C)c1ccccc1`, 26.5%.
As to `S=C(SSSC(=S)N(C1CCCCC1)C1CCCCC1)N(C1CCCCC1)C1CCCCC1`, the growth inhibition is -5.9%.
Same read-out and setting: the result for `C=C1C2CC[C@@]3(CC[C@@H]4[C@@]5(C)CCC[C@@]4(CN4CCO[C@H]45)[C@@H]3C2)[C@@H]1O` reads 11.2%.
